Each structure is given as a SMILES string. Whole data set: some 110,000 compounds, median “z-score” near -0.1, cut for the highest 2% near 2. For the sample, the highest values were picked, then their nearest neighbours and some compounds at random. The source made the active and inactive calls.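 Rule for the calls: active = z-score in the third read window above 3 or below -3; inactive = the rest.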

The test deals with Metabotropic glutamate receptor 8 (Rattus norvegicus) (UniProt P70579). The test is described as follows: mGluR8 Gi/Go-coupled signaling modulation – cell-based, rat, thallium flux, HTS, primary screen (AID 488969). As to conditions: HEK293 rat mGluR8, GIRK (G protein-gated inwardly rectifying potassium channel) thallium flux, FluoZin2; at 10 µM; stronger effect = higher value; submaximal glutamate (EC20) added with thallium.
Chain of Metabotropic glutamate receptor 8 (Rattus norvegicus) (P70579 whole entry, looked up): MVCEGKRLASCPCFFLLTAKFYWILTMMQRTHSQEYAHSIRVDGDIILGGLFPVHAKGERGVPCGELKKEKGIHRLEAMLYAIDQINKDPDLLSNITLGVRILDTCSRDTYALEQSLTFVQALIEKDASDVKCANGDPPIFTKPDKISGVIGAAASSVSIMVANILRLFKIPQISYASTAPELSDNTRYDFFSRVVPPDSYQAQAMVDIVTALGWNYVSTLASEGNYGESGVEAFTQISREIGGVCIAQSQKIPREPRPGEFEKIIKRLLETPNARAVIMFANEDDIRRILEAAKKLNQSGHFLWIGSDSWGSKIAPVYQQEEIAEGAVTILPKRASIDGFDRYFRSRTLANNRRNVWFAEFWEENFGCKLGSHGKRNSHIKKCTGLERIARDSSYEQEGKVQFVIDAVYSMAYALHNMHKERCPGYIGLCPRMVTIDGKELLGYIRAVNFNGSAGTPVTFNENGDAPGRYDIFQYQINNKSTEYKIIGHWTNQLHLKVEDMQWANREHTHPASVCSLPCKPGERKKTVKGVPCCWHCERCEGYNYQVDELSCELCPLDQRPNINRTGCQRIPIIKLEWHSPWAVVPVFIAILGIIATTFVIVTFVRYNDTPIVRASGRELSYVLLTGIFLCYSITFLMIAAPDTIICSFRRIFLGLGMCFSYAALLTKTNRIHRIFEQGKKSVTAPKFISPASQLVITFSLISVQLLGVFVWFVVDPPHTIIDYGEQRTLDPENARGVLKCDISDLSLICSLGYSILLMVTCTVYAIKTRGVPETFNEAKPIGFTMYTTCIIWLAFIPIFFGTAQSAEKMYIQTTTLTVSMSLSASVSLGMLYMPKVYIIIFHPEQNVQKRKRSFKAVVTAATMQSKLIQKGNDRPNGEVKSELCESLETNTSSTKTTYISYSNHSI
Take `Cc1ccc(NC(=O)/C(=C\c2ccccc2)NC(=O)/C=C/c2ccccc2)cc1`: the z-score is -0.26.

The molecule `O=C(/C=C/c1ccccc1)N1CCC(c2ccccc2)C1` (centres undefined) gave a z-score of -0.0939.

`CCOC(=O)Cc1csc(NC(=S)NC(=O)c2cccc([N+](=O)[O-])c2)n1` came in with a z-score of 0.802.

The molecule `CCn1c(NCc2ccco2)nc2c1c(=O)n(C)c(=O)n2C` showed a z-score of 0.397.

`Cc1ccc(CNC(=O)c2cc3c(C)nc4ccccc4c3o2)cc1` came in with a z-score of 0.19.

Take `Cc1ccc(C2NC(c3ccc(C)cc3)C(C)C(=NO)C2C)cc1` (centres undefined): the z-score was -0.376.

Take `C/C(=N/NC(=O)c1sc(NS(=O)(=O)c2ccccc2)nc1C)c1ccccc1`: the z-score turned out to be 0.345.

`O=C(NCCc1ccc(Cl)cc1)C1CCC(=O)N1Cc1ccccc1Cl` (centres undefined) came in with a z-score of -0.0695.

`Cc1ccc(NC(=S)N/N=C/c2c(C)nn(-c3ccccc3)c2N2CCCC2)cc1` showed a z-score of 0.376.

Regarding `COc1ccc(NC2=Nc3cccc4cccc2c34)cc1OC`, the z-score was 4.9 (active).

For `Cc1cc(C)c2nc(NC(=O)c3cc(C)on3)sc2c1`, the z-score was 12 (active).

Turning to `CC1CN(C(=O)C2CCCCC2)C(C)CN1C(=O)C1CCCCC1` (centres undefined), the z-score is 11.1 (active).

The molecule `COc1cc(CNCC(O)c2ccccc2)ccc1OCc1ccc(Cl)nc1` (centres undefined) showed a z-score of 1.26.

Turning to `CCN(CC)CCNC(=O)c1cc2c(=O)n(C)c3ccccc3c2n1C`, the z-score is 1.25.

Turning to `CC(C)c1ccc2c(c1)C(=O)NC(C)(C)C2`, the z-score was -0.156.

The molecule `Cc1cc(/N=C/N(C)C)on1` showed a z-score of -0.0351.

Molecule `CCN(CC)S(=O)(=O)c1ccc2c(c1)nc(CCC(=O)Nc1cccc(C(F)(F)F)c1)n2CC` yielded a z-score of -0.277.

In turn, `CCn1c(=N)n(CCOc2ccc(OC)cc2)c2ccccc21` gave a z-score of -0.158.

Consider `CC1(C)Cc2ccccc2-c2nnc(SCC(=O)N3CCN(c4ccccc4)CC3)n21`, for which the z-score was 3.2 (active).

As to `Cc1ccc([N+](=O)[O-])cc1NC(=O)c1ccc(C(C)(C)C)cc1`, the z-score is -1.53.

As for `Cc1ccc(C)c(NC(=O)/C(C#N)=C/c2ccc(Sc3nncn3C)c([N+](=O)[O-])c2)c1`, the z-score amounted to -0.0512.

For the molecule `CCOc1ccc(N2C(=O)CC(N3CCc4ccccc43)C2=O)cc1` (centres undefined), the z-score was 1.67.

Molecule `Cc1ccc2c(c1)C(c1ccc(F)cc1)N(C(=O)C1CC1)CC(=O)N2` (centres undefined) yielded a z-score of 2.06.

For `Cc1[nH]n2c(=O)c3c(nc2c1-c1ccccc1)CCC3`, the z-score was -1.66.

For `CCCc1cc(=O)n2[nH]c(-c3ccc(Br)cc3)cc2n1`, the z-score was 3.04 (active).

Regarding `CCN(CC)C(=O)c1sc(NC(=O)c2ccc(C)c([N+](=O)[O-])c2)c(C#N)c1C`, the z-score is 0.0677.

With `CC1(C)Cc2c(ccc3ccccc23)-c2nnc(-c3cccnc3)n21`, the z-score is 3.16 (active).

Consider `Cn1c(=O)c2cc(S(=O)(=O)N3CCOCC3)ccc2n(C)c1=O`, for which the z-score is 0.139.

As for `O=C(O/N=C\c1ccc(N2CCCCC2)c([N+](=O)[O-])c1)c1c(F)cccc1F`, the z-score stood at 2.03.

`CCCOc1ccc(N2C(=O)CC(N(CCc3ccc(OC)cc3)C(=O)c3cccc(F)c3)C2=O)cc1` (centres undefined) registered a z-score of -0.214.

`COc1ccc2occ(C(=O)c3cccs3)c2c1`: the z-score was determined as 0.191.

In the case of `O=C(NC(=S)NNC(=O)c1ccccc1O)c1ccco1`, the z-score is 0.576.

Molecule `COc1cc(C(=O)Nc2ccc(S(=O)(=O)NC(C)(C)C)cc2)cc(OC)c1OC` showed a z-score of -0.258.

For `CCOC(=O)c1c(-c2ccc(C)o2)csc1NC(=S)NC(=O)c1ccccc1Br`, the z-score was 0.406.

Turning to `O=C(NC1(C(F)(F)F)N=C2SCCN2C1=O)c1ccccc1` (centres undefined), the z-score is -0.628.

On to `COc1ccc(C(=O)Cn2c(Br)nc3c2c(=O)n(C)c(=O)n3C)cc1OC`, for which the z-score was -0.137.

For `CC1=NN(C(=S)Nc2ccccc2)C(c2ccccc2)C1` (centres undefined), the z-score was 0.129.

In turn, `COc1cc(C=O)ccc1OS(=O)(=O)c1ccccc1[N+](=O)[O-]` gave a z-score of -0.429.

`Cc1ccccc1NC(=S)NNc1ncc(C(F)(F)F)cc1Cl` yielded a z-score of 0.522.

With `Cc1cccc(C(C)(C)C)c1OCCCCN1CCCC1`, the z-score came to 2.48.

On to `O=C(CCl)N1c2ccccc2OCC1c1ccccc1` (centres undefined), for which the z-score was -0.994.

With `CCC(C)NS(=O)(=O)c1ccc(NC(=O)c2ccc([N+](=O)[O-])cc2Cl)cc1` (centres undefined), the z-score was 0.0866.

Regarding `Nc1ccccc1C(=O)NNc1ncc(C(F)(F)F)cc1Cl`, the z-score is 0.251.

In the case of `Cc1ccc(-n2c(N)c(C(=O)N3CCN(C)CC3)sc2=S)cc1`, the z-score is 0.948.

In the case of `CC(C)(C)N=C1NN=C(c2cc3ccccc3o2)CS1`, the z-score was -0.336.

With `COC(=O)c1cc(NC(=O)c2ccoc2C)cc(C(=O)OC)c1`, the z-score was 4.89 (active).

In turn, `CCCCC(=O)Nc1ccc(C(=O)Nc2nc(CC(=O)OCC)cs2)cc1` showed a z-score of -0.728.

Turning to `COc1ccccc1Nc1nc2nonc2nc1N1CCCCC1C` (centres undefined), the z-score is -0.202.

For the molecule `COc1ccc(NC(=O)c2nc[nH]c2C(=O)Nc2ccccc2C)cc1`, the z-score was 0.48.

Consider `Cc1cc(C(=O)CSc2n[nH]c(N)n2)c(C)n1-c1cccc(F)c1`, for which the z-score was found to be -1.69.

Turning to `O=C(Nc1ccccc1)c1ccc(N2CCN(c3ccccc3)CC2)c(S(=O)(=O)N2CCOCC2)c1`, the z-score was -0.142.

The molecule `Cc1cc(N2CCN(Cc3ccccc3)CC2)n2nc(C)c(-c3ccccc3)c2n1` showed a z-score of 0.0393.

Take `CC(=O)c1c(C(C)=O)c(C)n(CCCCn2c(C)c(C(C)=O)c(C(C)=O)c2C)c1C`: the z-score is -0.0757.

Take `O=C(CNc1n[nH]c(=O)[nH]c1=O)N/N=C/c1cccnc1`: the z-score worked out at -0.114.

For `Cc1cccc(OCC(=O)NC(=S)N2CCCc3ccccc32)c1`, the z-score was 7.99 (active).

For the molecule `O=C(COc1ccc(S(=O)(=O)NC2CCCCC2)cc1Cl)NCc1cccnc1`, the z-score was -0.567.

In turn, `CCN1C(=O)c2cccc3cccc1c23` displayed a z-score of -0.389.

Take `O=C(CCn1c(=O)oc2ccccc21)N(Cc1ccccc1)c1ccccn1`: the z-score is 0.207.

In turn, `COc1ccc(S(=O)(=O)N(CCc2ccccc2)CC(=O)O)cc1Cl` registered a z-score of -0.104.

`CC1(C)CC(=O)C2=C(C1)NC(=O)CC2c1ccc(F)cc1` (centres undefined) had a z-score of -0.481.

In the case of `Cc1ccc(/C=N/n2c(-c3cccs3)n[nH]c2=S)cc1`, the z-score is 10 (active).

On to `COc1ccc2c(c1)C(NC(=O)C(F)(F)F)CC2=O` (centres undefined), for which the z-score is 0.142.

Turning to `CCOc1cc(C)c(S(=O)(=O)NC2CCCCC2)cc1C`, the z-score was -0.571.

Turning to `Cc1cc(S(=O)(=O)N2CCN(c3ccc(F)cc3)CC2)c(C)s1`, the z-score amounted to -0.128.

In turn, `CC(=O)N1CCN(S(=O)(=O)c2ccc(S(=O)(=O)NCC(C)C)cc2)CC1` displayed a z-score of -0.0339.

`Cc1cccc(-c2nnc(SCC(=O)N3c4ccccc4CCc4ccccc43)n2C)c1` registered a z-score of -0.366.

Take `CC(CC(=O)Nc1ccncc1)c1ccccc1` (centres undefined): the z-score is 0.044.

`O=C(Nc1cc(C(F)(F)F)ccc1N1CCCCC1)c1cccc([N+](=O)[O-])c1` gave a z-score of -0.0811.

For the molecule `COc1ccc2nc(N3C(=O)CC(C(C)c4ccccc4)C3=O)sc2c1` (centres undefined), the z-score worked out at -0.143.

As for `CCCN(CCC)S(=O)(=O)c1ccc(C(=O)Nc2nnc(-c3cccc(OC)c3)o2)cc1`, the z-score was 3.65 (active).

Turning to `CC1(C)Cc2nc(NCCCO)c(C#N)cc2CO1`, the z-score came to 2.93.

With `CN(Cc1ccccc1)c1ccc(N2C(=O)CCCC2=O)cc1[N+](=O)[O-]`, the z-score stood at -0.202.

As to `Cc1cc(NCCCN(C)C)n2nc(-c3cccs3)cc2n1`, the z-score was -0.0105.

Regarding `COc1cccc(-c2nc(=S)c3c(n2Cc2ccco2)CCCC3)c1`, the z-score came out at 0.708.

Consider `Cc1ccc(OCc2nnc(SCC(=O)c3cccs3)n2-c2ccccc2)cc1C`, for which the z-score worked out at 0.316.

As to `O=C(CSc1ccc2ccccc2c1Br)Nc1cccc(S(=O)(=O)NC2=NCCCCC2)c1`, the z-score is 14.5 (active).

The molecule `Cc1cc2cc(OCC(=O)O)ccc2n1C` yielded a z-score of 0.494.

For the molecule `Cc1ccsc1C(=O)Nc1nnc(-c2ccco2)o1`, the z-score came out at 0.832.

`O=S1(=O)C[C@@H](O)[C@@H](Nc2ccc(Cl)cc2)C1`: the z-score was -0.343.

In turn, `CCOC(=O)CNS(=O)(=O)c1ccc(C(=O)O)cc1` registered a z-score of 0.207.

`c1ccc(-c2oc3ncnc(NCCCn4ccnc4)c3c2-c2ccccc2)cc1` returned a z-score of 0.609.

As to `CCOC(=O)CSC1=Nc2ccccc2C2=NC(CC(=O)NCc3ccccc3)C(=O)N12` (centres undefined), the z-score was 2.91.

Take `CCSc1nnc(NC(=O)CCc2ccccc2)s1`: the z-score is -0.278.

Regarding `CNC(=O)c1c(N)sc2c1CCCCC2`, the z-score is 0.209.

Regarding `CC(C)n1c(O)c(N=Nc2ccc(Cl)nn2)c2ccccc21`, the z-score was 3.42 (active).

Molecule `C=CCNC(=O)C1CC(=O)N(c2ccc(OCC(=O)Nc3ccc(OC)cc3)cc2)C1` (centres undefined) had a z-score of -0.466.

Regarding `COc1ccc(S(=O)(=O)Nc2ccc(C)cc2)cc1OC`, the z-score is -0.166.

Regarding `C=C1c2cc(C)ccc2NC(=O)N1c1ccc(C)cc1`, the z-score is -0.68.

`CCCc1nc(SCC(=O)N2CCN(c3ccccc3)CC2)c2c(=O)n(C)c(=O)n(C)c2n1` returned a z-score of 2.39.

The molecule `COc1ccc(C(C#N)N2N=C(c3ccccc3)CC2c2ccccc2)cc1OC` (centres undefined) came in with a z-score of 0.0225.

`CC(=O)NC1=NN(C(C)=O)C(C)(CS(=O)(=O)c2ccc(C)c(C)c2)S1` (centres undefined): the z-score worked out at -0.323.

`O=C(COc1ccccc1)NC(=S)Nc1ccc2c3c(cccc13)CC2`: the z-score is 4.29 (active).

`Cc1ccc(C)c(OCC(=O)NCCN(C)C)c1` yielded a z-score of 0.356.

With `Cc1cccc(N/C=C/c2onc(C)c2[N+](=O)[O-])c1`, the z-score was 1.43.

On to `Cc1sc2nc(C(C)C)nc(SCC(=O)N3c4ccccc4CC3C)c2c1C` (centres undefined), for which the z-score is 10.2 (active).

On to `CC(=O)c1c(C)[nH]c(C(=O)OCC(=O)Nc2cccc(S(=O)(=O)N3CCCC3)c2)c1C`, for which the z-score worked out at 0.16.

`COc1ccc(C(C)=O)cc1COC(=O)Cc1n[nH]c(=O)c2ccccc12`: the z-score is -0.504.

`COC(=O)c1cnn2c(C(F)(F)F)cc(-c3ccccc3)nc12` had a z-score of -0.00832.

In the case of `CCn1c(SCC(N)=O)nc2sc3c(c2c1=O)CCCC3`, the z-score was 8.59 (active).

`O=C(Nc1ccccc1C(=O)O)c1cccc(F)c1` had a z-score of -0.262.

In turn, `CN(C)CCCN1C(=O)C(=O)/C(=C(/O)c2ccncc2)C1c1cccc(Br)c1` (centres undefined) displayed a z-score of -0.318.

In the case of `O=C(NC1CCCCCC1)c1cccc(N2CCCC2=O)c1`, the z-score came out at -0.399.

For the molecule `CC(=O)N1c2c(cc(Br)cc2S(=O)(=O)NCC2COc3ccccc3O2)CC1C` (centres undefined), the z-score turned out to be 0.248.

In turn, `CN(C)CCn1c(=S)[nH]c2ccccc2c1=O` came in with a z-score of -0.191.

Regarding `S=C(Nc1ccc(Cl)cc1)N1CCOCC1`, the z-score was 0.122.

In turn, `CCC(=O)NC(=S)Nc1ccc(NC(=O)COc2ccc(Cl)c(C)c2)cc1` had a z-score of -0.0852.

Turning to `O=c1c(O)c(-c2cccs2)oc2ccccc12`, the z-score was 17.2 (active).

Take `C=CCn1c(N)c(C(=O)NCc2ccco2)sc1=S`: the z-score was 0.688.

`CCCN(CCC)C1=N/C(=C\c2ccco2)C(=O)N1c1ccccc1` returned a z-score of -0.536.

The values above are taken from PubChem BioAssay AID488969 (Vanderbilt High Throughput Screening Facility, 2010).
